Data: PubChem BioAssay

test system: Chordin-like protein 2 (CHRDL2); assay: compounds binding chordin-like 2 – biochemical, small-molecule microarray, 635 nm fluorescence, primary screen (AID 1126); settings: fluorescence 635 nm, higher = more signal;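 also: printed compound slides probed with Chrdl2 protein at 4 µg/mL for 1 h at 4 C; score merges 667 nm emission intensity with signal to noise over three replicate slides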

Row | SMILES | composite z-score
1 | C=COC[C@H]1CN2[C@@H](CC[C@@H](C)[C@@H]2c2ccc(Br)cc2)C(=O)O1 | 0.664
2 | COC(=O)[C@H](C)NC(=O)CCC1CC(OC(=O)NCCc2ccc(F)cc2)CC2(CCCC(COC(=O)NCCc3ccc(Cl)cc3)O2)O1 (stereo not given in full) | 1.09
3 | COCCCNC(=O)[C@@]1(Sc2ccc(C)cc2)CC(=O)N(Cc2ccccc2)[C@@H]1c1ccc(CO)cc1I | -0.527
4 | Cc1ccc(S(=O)(=O)N[C@@H]2COC(=O)[C@H](C)COC(=O)CC=C[C@H]2C)cc1 | 1.23
5 | C=CC[C@]1(C(=O)NCc2ccccc2)N=C(c2ccc(OCCCO)cc2)O[C@H]1c1ccccc1 | -0.911
6 | CCOc1ccc(N2C(=O)/C(=C/C=C/c3ccccc3OC)S(=O)(=O)C2c2cccc([N+](=O)[O-])c2)cc1 (stereo not given) | 0.198
7 | CO[C@H]([C@@H](C)[C@H](OC)c1ccccc1)[C@H](C)[C@@H](OC)[C@H](C)C(C)=O | -0.326
8 | CC(=O)O[C@H]1C2=C(C(=O)[C@@H]3O[C@@H]31)[C@H]1C(C)O[C@@H]2[C@@]23C(=O)[C@@H]4O[C@@H]4[C@@H](O)C2=CO[C@H](C)[C@@H]13 (stereo not given in full) | 0.249
9 | CC(C)=NOCc1ccc(-c2cc(-c3ccccc3)no2)cc1 | 0.14
10 | C=CCC(OC(C)=O)[C@@H]1[C@@H](N(Cc2cc3ccccc3o2)C(=O)Cc2ccc(F)cc2)c2cc(OCCCO)ccc2N1C(=O)Cc1ccc(OC)cc1 (stereo not given in full) | 0.448
11 | CCN1C(=O)[C@H]2[C@H]3[C@H](O)C=CC(=O)[C@@H]3CC[C@H]2C1=O | 0.587
12 | CC(C)OC(=O)C=C1C[C@@H](c2ccc(C#N)cc2)O[C@@H](c2ccc(C#N)cc2)O1 | -0.595
13 | NC(=O)NCC#Cc1ccc2c(c1)[C@]1(C(=O)N2)[C@H](c2ccc(O)cc2)N2[C@H](c3ccccc3)[C@H](c3ccccc3)OC(=O)[C@H]2[C@@H]1C(=O)N1CCCCCCC1 | 0.983
14 | Cc1cc2c(nc1C)CCCN2CC(O)CN1CCN(C)CC1 (stereo not given) | 0.731
15 | C[C@@H]1C=CCC(=O)OC[C@H](C)C(=O)N[C@@H](C)C(=O)OC1 | 0.71
16 | COc1ccc([Si](C)(C)[C@@H]2[C@@H](CCO)O[C@]3(C(=O)N(Cc4ccc(NC(C)=O)cc4)c4ccccc43)[C@H]2C)cc1 | 0.465
17 | COc1ccc([Si](C)(C)[C@H]2[C@H](CC(=O)N3CCC[C@H]3CO)O[C@@]3(C(=O)N(Cc4cccc(N5C(=O)COc6ccccc65)c4)c4ccccc43)[C@@H]2C)cc1 | 0.959
18 | C[C@@H](c1ccccc1)N1C(=O)[C@H]2[C@H]3[C@H](O)C=CC(=O)[C@@H]3CC[C@H]2C1=O | 0.778
19 | C=C(COC)/C(=C/C[C@H](OC(=O)c1ccncc1)c1ccc(CO)o1)c1cc(C(=O)OC)ccc1OC | 0.79
20 | COC(=O)CC=C[C@H](C)[C@H](CO)NS(=O)(=O)c1ccc(C)cc1 | 0.91
21 | C#CCCCON=C1C[C@@H](O)[C@@H](O)[C@@H]2[C@@H]3C(=O)N(c4cccc(Oc5ccccc5)c4)C(=O)[C@@H]3CC[C@@H]12 | -0.0255
22 | CC(C)(C)OC(=O)CC[C@]1(C(N)=O)COC(c2ccc(OCCCO)cc2)=N1 | 0.0555
23 | CC[C@@H](c1ccccc1)n1c(=O)n2n(c1=O)[C@H]1[C@H](O)[C@@H]3O[C@@H]3C(=NOCC=C(C)CCC=C(C)C)[C@H]1CC2 | 0.552
24 | COc1ccc(O[C@H]2C=C[C@@H](c3ccccc3)O[C@@H]2COC(=O)CCC(C)=NOC(C)CN2CCCCc3nc(C)c(C)cc32)cc1 (stereo not given in full) | -0.101
25 | CC=CC1=C(CO)[C@H](O)[C@H]2O[C@H]2[C@H]1O | 1.09
26 | CC(=O)OC[C@H]1O[C@@H](ON=C[C@@H](C)[C@H](OCc2ccccc2)C(C)C)[C@H](OC(C)=O)[C@@H](OC(C)=O)[C@@H]1OC(C)=O | -0.838
27 | CC(C)[C@@H](OCc1ccccc1)[C@H](C)C=NOC[C@@H](C)[C@H](OCc1ccccc1)C(C)C | 0.457
28 | [N-]=[N+]=NCc1ccccc1[C@@H]1OC(c2ccc(OCCCO)cc2)=N[C@]1(Cc1ccccc1)C(=O)N1CCOCC1 | 0.766
29 | CCCC=C(CCC)[C@@H](NC(=O)c1ccc(-c2ccccc2)cc1)c1ccc(C(=O)OC)cc1 | -0.955

target: Concanavalin-A (Canavalia ensiformis) (UniProt P02866); assay: compounds binding concanavalin A lectin – biochemical, small-molecule microarray, Alexa647 label, 635 nm, artefact control for SMM control protein annotation, primary screen (AID 1127); settings: ConA-A647 binding fluorescence, higher = more signal;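 also: z combines 667 nm emission intensity with signal-to-noise across three replicate slides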
Sequence (P02866 whole entry, looked up): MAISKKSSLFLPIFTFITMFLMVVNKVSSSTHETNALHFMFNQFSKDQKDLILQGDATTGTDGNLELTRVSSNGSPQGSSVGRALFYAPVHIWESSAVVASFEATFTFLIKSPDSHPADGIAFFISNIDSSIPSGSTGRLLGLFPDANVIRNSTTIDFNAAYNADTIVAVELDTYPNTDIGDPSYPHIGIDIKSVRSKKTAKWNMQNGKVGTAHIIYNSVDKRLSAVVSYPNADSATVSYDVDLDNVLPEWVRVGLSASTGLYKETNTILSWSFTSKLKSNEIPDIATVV

Row | SMILES | composite z-score
30 | CCCNC(=O)OC[C@H]1O[C@H](CCON=CC[C@@H]2C=C[C@H](OC(C)=O)[C@@H](COC(C)=O)O2)C=C[C@@H]1Oc1ccc(OC)cc1 | 0.0162
31 | O[C@@H](Cc1ccccc1)[C@H]1C2C=CCCC(c3ccccc3)=C2CN1Cc1cccc(Cl)c1 (stereo not given in full) | 0.235
32 | CCCC[C@@H]1C[C@H]1[C@@H](NS(=O)(=O)c1cccc2cccnc12)c1ccc(-c2ccccc2)cc1 | 0.119
33 | O=C1C2=CC[C@H]3C(=O)N(Cc4ccc5c(c4)OCO5)C(=O)[C@H]3[C@H]2[C@H](O)[C@@H]2O[C@H]12 | 0.534
34 | CCOC(=O)[C@H](CC(C)C)NC(=O)CCC1CC(OC(=O)NCCc2ccc(F)cc2)CC2(CCCC(COC(=O)NCc3ccccc3)O2)O1 (stereo not given in full) | 0.754
35 | CCCNC(=O)[C@@H]1c2ccccc2C(=O)N(Cc2ccccc2Cl)[C@H]1c1ccc(CO)cc1 | 1.13
36 | CO[C@@H]1COC(=O)CC=C[C@@H](C)COC(=O)[C@H](COCc2ccccc2)NC(=O)CC=C[C@H]1C | -2.62
37 | C=COC[C@H]1CN2[C@@H](CC[C@@H](C)[C@@H]2c2ccc(Br)cc2)C(=O)O1 | 1.03
38 | COC(=O)[C@H](C)NC(=O)CCC1CC(OC(=O)NCCc2ccc(F)cc2)CC2(CCCC(COC(=O)NCCc3ccc(Cl)cc3)O2)O1 (stereo not given in full) | 0.925
39 | COCCCNC(=O)[C@@]1(Sc2ccc(C)cc2)CC(=O)N(Cc2ccccc2)[C@@H]1c1ccc(CO)cc1I | -1.27
40 | Cc1ccc(S(=O)(=O)N[C@@H]2COC(=O)[C@H](C)COC(=O)CC=C[C@H]2C)cc1 | -0.0405
41 | C=CC[C@]1(C(=O)NCc2ccccc2)N=C(c2ccc(OCCCO)cc2)O[C@H]1c1ccccc1 | 0.691
42 | CCOc1ccc(N2C(=O)/C(=C/C=C/c3ccccc3OC)S(=O)(=O)C2c2cccc([N+](=O)[O-])c2)cc1 (stereo not given) | 0.133
43 | CO[C@H]([C@@H](C)[C@H](OC)c1ccccc1)[C@H](C)[C@@H](OC)[C@H](C)C(C)=O | -2.34
44 | CC(=O)O[C@H]1C2=C(C(=O)[C@@H]3O[C@@H]31)[C@H]1C(C)O[C@@H]2[C@@]23C(=O)[C@@H]4O[C@@H]4[C@@H](O)C2=CO[C@H](C)[C@@H]13 (stereo not given in full) | -0.629
45 | CC(C)=NOCc1ccc(-c2cc(-c3ccccc3)no2)cc1 | 0.0293
46 | C=CCC(OC(C)=O)[C@@H]1[C@@H](N(Cc2cc3ccccc3o2)C(=O)Cc2ccc(F)cc2)c2cc(OCCCO)ccc2N1C(=O)Cc1ccc(OC)cc1 (stereo not given in full) | -0.437
47 | CCN1C(=O)[C@H]2[C@H]3[C@H](O)C=CC(=O)[C@@H]3CC[C@H]2C1=O | 0.373

Row | SMILES | composite z-score
48 | CC(C)OC(=O)C=C1C[C@@H](c2ccc(C#N)cc2)O[C@@H](c2ccc(C#N)cc2)O1 | 1.15
49 | NC(=O)NCC#Cc1ccc2c(c1)[C@]1(C(=O)N2)[C@H](c2ccc(O)cc2)N2[C@H](c3ccccc3)[C@H](c3ccccc3)OC(=O)[C@H]2[C@@H]1C(=O)N1CCCCCCC1 | 0.848
50 | Cc1cc2c(nc1C)CCCN2CC(O)CN1CCN(C)CC1 (stereo not given) | 1.02
51 | C[C@@H]1C=CCC(=O)OC[C@H](C)C(=O)N[C@@H](C)C(=O)OC1 | 0.155
52 | COc1ccc([Si](C)(C)[C@@H]2[C@@H](CCO)O[C@]3(C(=O)N(Cc4ccc(NC(C)=O)cc4)c4ccccc43)[C@H]2C)cc1 | 1.1
53 | COc1ccc([Si](C)(C)[C@H]2[C@H](CC(=O)N3CCC[C@H]3CO)O[C@@]3(C(=O)N(Cc4cccc(N5C(=O)COc6ccccc65)c4)c4ccccc43)[C@@H]2C)cc1 | 0.997
54 | C[C@@H](c1ccccc1)N1C(=O)[C@H]2[C@H]3[C@H](O)C=CC(=O)[C@@H]3CC[C@H]2C1=O | 0.518
55 | C=C(COC)/C(=C/C[C@H](OC(=O)c1ccncc1)c1ccc(CO)o1)c1cc(C(=O)OC)ccc1OC | 0.889
56 | COC(=O)CC=C[C@H](C)[C@H](CO)NS(=O)(=O)c1ccc(C)cc1 | 0.579
57 | C#CCCCON=C1C[C@@H](O)[C@@H](O)[C@@H]2[C@@H]3C(=O)N(c4cccc(Oc5ccccc5)c4)C(=O)[C@@H]3CC[C@@H]12 | 0.884
58 | CC(C)(C)OC(=O)CC[C@]1(C(N)=O)COC(c2ccc(OCCCO)cc2)=N1 | -0.207
59 | CC[C@@H](c1ccccc1)n1c(=O)n2n(c1=O)[C@H]1[C@H](O)[C@@H]3O[C@@H]3C(=NOCC=C(C)CCC=C(C)C)[C@H]1CC2 | 0.548
60 | COc1ccc(O[C@H]2C=C[C@@H](c3ccccc3)O[C@@H]2COC(=O)CCC(C)=NOC(C)CN2CCCCc3nc(C)c(C)cc32)cc1 (stereo not given in full) | -0.929
61 | CC=CC1=C(CO)[C@H](O)[C@H]2O[C@H]2[C@H]1O | 0.291
62 | CC(=O)OC[C@H]1O[C@@H](ON=C[C@@H](C)[C@H](OCc2ccccc2)C(C)C)[C@H](OC(C)=O)[C@@H](OC(C)=O)[C@@H]1OC(C)=O | 0.468
63 | CC(C)[C@@H](OCc1ccccc1)[C@H](C)C=NOC[C@@H](C)[C@H](OCc1ccccc1)C(C)C | 0.31
64 | [N-]=[N+]=NCc1ccccc1[C@@H]1OC(c2ccc(OCCCO)cc2)=N[C@]1(Cc1ccccc1)C(=O)N1CCOCC1 | 1.16
65 | CCCC=C(CCC)[C@@H](NC(=O)c1ccc(-c2ccccc2)cc1)c1ccc(C(=O)OC)cc1 | 0.724
